This is an account of results in PubChem BioAssay (EPA / NIEHS).

A short description of test [1]: ATG_TGFb_CIS: Attagene CIS-FACTORIAL HepG2 Assay for human Transforming Growth Factor (TGF) (AID 2282967; active means hit-call score of the fitted dose curve at least 0.9, where 1 is the maximum; inactive means score below 0.9). Particulars: HepG2 Attagene CIS TGFb reporter, mRNA transcription; actives raise or lower the signal. In a few lines:
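HepG2 cells transiently transfected with cis-promoter-driven multiplexed reporter units; 24 h compound exposure. Reporter mRNA measured by RT-PCR, 6-FAM labeling, HpaI digestion and capillary electrophoresis; bidirectional fit versus DMSO baseline.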

Test [2] in a line: ATG_VDRE_CIS: Attagene CIS-FACTORIAL HepG2 Assay for human Vitamin D Receptor Element (VDRE) (AID 2282968; active means hit-call score of the fitted dose curve at least 0.9, where 1 is the maximum; inactive means score below 0.9). Particulars: HepG2 VDRE cis-reporter transcription, actives raise or lower the signal. In a few lines:
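In transiently transfected HepG2 liver cells, gain or loss of reporter mRNA after 24 h exposure is scored relative to DMSO, using fluorescence detection by capillary electrophoresis of RT-PCR products.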

Test [3] addresses Nuclear receptor subfamily 1 group I member 3 (Homo sapiens) (UniProt Q14994). Kind of test: ATG_CAR_TRANS: Attagene TRANS-FACTORIAL HepG2 Assay for human Constitutive Androstane Receptor (CAR) (AID 2282969).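 Further: activators raise reporter mRNA above DMSO so AC50 marks induction.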 Particulars: HepG2 Attagene TRANS-FACTORIAL CAR reporter. In a few lines: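 Readout is reporter mRNA induction, quantified by fluorescent primer extension and capillary electrophoresis after RT-PCR. Cells were HepG2 transiently carrying chimeric NR-Gal4 constructs with GAL4-UAS reporters, treated for 24 h; activity scored upward from DMSO.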

The target of test [4] is X-box-binding protein 1 (Homo sapiens) (UniProt P17861). Kind of test: ATG_Xbp1_CIS: Attagene CIS-FACTORIAL HepG2 Assay for human X-box Binding Protein 1 (XBP1) (AID 2282972; active means hit-call score of the fitted dose curve at least 0.9, where 1 is the maximum; inactive means score below 0.9). Particulars: HepG2 XBP1 cis-element reporter, Attagene multiplex; actives raise or lower the signal. In a few lines: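 HepG2 cells transiently transfected with multiple cis-element reporter units report endogenous TF activity; 24 h exposure, then reporter mRNA measured by RT-PCR, 6-FAM labelling, HpaI digestion and capillary electrophoresis. Bidirectional fitting versus DMSO.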
Chain of X-box-binding protein 1 (Homo sapiens) (P17861 whole entry, looked up): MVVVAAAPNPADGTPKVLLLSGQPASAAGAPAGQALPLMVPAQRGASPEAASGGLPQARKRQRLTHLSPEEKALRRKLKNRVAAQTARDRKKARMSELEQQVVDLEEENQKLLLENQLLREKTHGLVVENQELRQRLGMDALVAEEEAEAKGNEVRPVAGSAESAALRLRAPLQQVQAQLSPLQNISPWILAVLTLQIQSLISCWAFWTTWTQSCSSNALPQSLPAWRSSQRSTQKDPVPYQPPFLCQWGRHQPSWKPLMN

A short description of test [5]: ATG_M_19_TRANS: Attagene TRANS-FACTORIAL HepG2 Assay for M19 Transcription Factor (Internal Marker) (AID 2282974). Particulars: HepG2 Attagene TRANS-FACTORIAL M19 internal marker reporter. In a few lines:
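24 h chemical exposure of transiently transfected HepG2 (MRTU library). RNA → oligo(dT) RT → PCR → 6-FAM labelling → HpaI cut → CE fluorescence. Positive-direction fit vs DMSO baseline; background internal-marker readout.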

The target in test [6] is Glucocorticoid receptor (Homo sapiens) (UniProt P04150). In words: ATG_GR_TRANS: Attagene TRANS-FACTORIAL HepG2 Assay for human Glucocorticoid Receptor (GR) (AID 2282978).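 Further: activators score as hits since higher reporter transcript over DMSO is fitted.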 Particulars: HepG2 Attagene TRANS GR reporter, mRNA transcription. An outline of the steps:
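Transient MRTU transfection of HepG2 (GAL4-UAS reporters, exogenous NR-GAL4 chimeras), 24 h dosing. Readout: reporter transcript via RT-PCR + capillary electrophoresis fluorescence. Positive direction vs DMSO baseline.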

Test [7] addresses Oxysterols receptor LXR-alpha (Homo sapiens) (UniProt Q13133). Kind of test: ATG_LXRa_TRANS: Attagene TRANS-FACTORIAL HepG2 Assay for human Liver X Receptor alpha (LXRa) (AID 2282980). Particulars: HepG2 Attagene TRANS reporter, LXRa transactivation. An outline of the steps:
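Read-out: reporter transcript levels by RT-PCR plus capillary electrophoresis, fluorescence intensity. Transiently transfected HepG2, exogenous NR-GAL4 chimera, GAL4-UAS reporters; 24 h compound exposure. Activity = increase over DMSO negative control.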

Test [8] is described as follows: ATG_M_32_TRANS: Attagene TRANS-FACTORIAL HepG2 Assay for M32 Transcription Factor (Internal Marker) (AID 2282984).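 Further: transcript level of a background control reporter unit measured by RT-PCR and capillary electrophoresis.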 Particulars: HepG2 Attagene TRANS M32 internal marker reporter. In a few lines: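 Using transiently transfected HepG2 cells exposed to test chemicals for 24 h, reporter transcripts are converted to labelled cDNA fragments and quantified by capillary electrophoresis. DMSO defines the activity baseline.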

For test [9], the target named is Nuclear receptor subfamily 4 group A member 2 (Homo sapiens) (UniProt P43354). Kind of test: ATG_NURR1_TRANS: Attagene TRANS-FACTORIAL HepG2 Assay for human Nuclear Receptor Related Protein 1 (NURR1) (AID 2282985). Particulars: HepG2 Attagene TRANS reporter, mRNA readout. An outline of the steps: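 Cells: HepG2, transiently transfected. Exposure: 24 h. Detection: fluorescence of labelled RT-PCR products separated by capillary electrophoresis; upward fit versus DMSO.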

In test [10] the target is Transcriptional activator Myb (Homo sapiens) (UniProt P10242). Kind of test: ATG_Myb_CIS: Attagene CIS-FACTORIAL HepG2 Assay for human Myeloblastosis (Myb) Proto-Oncogene Transcription Factor (AID 2282986; active means hit-call score of the fitted dose curve at least 0.9, where 1 is the maximum; inactive means score below 0.9). Particulars: HepG2 Attagene CIS-FACTORIAL Myb reporter transcription; actives raise or lower the signal. An outline of the steps: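 HepG2, transient MRTU transfection (cis-element promoters, endogenous TF activity), 24 h compound exposure. Readout: reporter mRNA via RT-PCR, 6-FAM labeling, HpaI digest, capillary electrophoresis. Gain/loss fit vs DMSO.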
Chain of Transcriptional activator Myb (Homo sapiens) (P10242 whole entry, looked up): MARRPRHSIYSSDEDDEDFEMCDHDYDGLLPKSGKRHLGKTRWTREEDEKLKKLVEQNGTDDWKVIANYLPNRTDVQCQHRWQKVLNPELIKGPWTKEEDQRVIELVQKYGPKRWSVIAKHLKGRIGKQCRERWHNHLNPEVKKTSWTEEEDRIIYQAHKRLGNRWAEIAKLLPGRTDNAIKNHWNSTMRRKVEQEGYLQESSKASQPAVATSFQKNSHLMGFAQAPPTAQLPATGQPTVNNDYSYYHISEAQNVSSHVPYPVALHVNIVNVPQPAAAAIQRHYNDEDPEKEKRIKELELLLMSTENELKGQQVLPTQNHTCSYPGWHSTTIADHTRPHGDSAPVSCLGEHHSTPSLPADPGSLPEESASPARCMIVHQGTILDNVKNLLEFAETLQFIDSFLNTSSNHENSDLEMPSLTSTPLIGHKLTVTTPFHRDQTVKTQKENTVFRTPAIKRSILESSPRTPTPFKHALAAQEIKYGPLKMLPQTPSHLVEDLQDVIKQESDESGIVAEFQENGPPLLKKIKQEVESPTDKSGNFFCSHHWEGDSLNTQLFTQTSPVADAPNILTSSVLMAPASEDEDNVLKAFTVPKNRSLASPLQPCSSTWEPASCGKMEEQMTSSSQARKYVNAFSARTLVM

Test [11] addresses Nuclear respiratory factor 1 (Homo sapiens) (UniProt Q16656). In words: ATG_NRF1_CIS: Attagene CIS-FACTORIAL HepG2 Assay for human Nuclear Respiratory Factor 1 (NRF1) Orphan Gene (AID 2282987; active means hit-call score of the fitted dose curve at least 0.9, where 1 is the maximum; inactive means score below 0.9). Particulars: HepG2 NRF1 cis-element reporter, Attagene multiplex; actives raise or lower the signal. In a few lines: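 Endogenous NRF1-driven reporter transcription measured in transiently transfected human HepG2 liver cells. Readout: reporter mRNA by RT-PCR and capillary electrophoresis with fluorescence detection, 24 h post-dosing. Gain or loss of signal fitted relative to DMSO baseline.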

In test [12] the target is Estrogen receptor (Homo sapiens) (UniProt P03372). Kind of test: ATG_ERa_TRANS: Attagene TRANS-FACTORIAL HepG2 Assay for human Estrogen Receptor alpha (ERa) (AID 2282970). Particulars: HepG2 Attagene TRANS ERa GAL4 reporter, mRNA. An outline of the steps: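 After 24 h of compound treatment, RNA from HepG2 cells bearing transfected GAL4-UAS reporter constructs is converted to cDNA, amplified and fluorescently labelled. Capillary electrophoresis resolves the ERa-linked reporter; DMSO serves as negative control.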
Chain of Estrogen receptor (Homo sapiens) (P03372 whole entry, looked up, the tested form may be a part): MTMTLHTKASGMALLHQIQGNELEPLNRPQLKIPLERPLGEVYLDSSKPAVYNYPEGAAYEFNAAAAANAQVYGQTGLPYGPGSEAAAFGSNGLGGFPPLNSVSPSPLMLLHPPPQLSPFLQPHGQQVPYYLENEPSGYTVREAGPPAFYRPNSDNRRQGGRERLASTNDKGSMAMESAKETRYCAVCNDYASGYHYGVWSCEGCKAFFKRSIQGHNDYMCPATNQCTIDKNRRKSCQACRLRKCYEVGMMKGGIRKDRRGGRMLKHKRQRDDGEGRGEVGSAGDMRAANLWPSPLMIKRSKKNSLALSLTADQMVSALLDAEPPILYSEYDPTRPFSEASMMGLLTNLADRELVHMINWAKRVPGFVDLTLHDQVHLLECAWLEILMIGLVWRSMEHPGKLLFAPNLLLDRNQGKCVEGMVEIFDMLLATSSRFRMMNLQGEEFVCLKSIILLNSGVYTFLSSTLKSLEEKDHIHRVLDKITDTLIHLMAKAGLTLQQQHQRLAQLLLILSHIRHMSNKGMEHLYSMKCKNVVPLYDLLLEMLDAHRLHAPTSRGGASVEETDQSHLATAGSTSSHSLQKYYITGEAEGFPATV

Test [13] addresses Bile acid receptor (Homo sapiens) (UniProt Q96RI1). In words: ATG_FXR_TRANS: Attagene TRANS-FACTORIAL HepG2 Assay for Farnesoid X Receptor (FXR) (AID 2282979).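 Further: hits raise reporter mRNA above DMSO so AC50 marks FXR activation.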 Particulars: HepG2 Attagene TRANS FXR-GAL4 reporter transcription. In a few lines: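 Read-out: fluorescent reporter transcripts quantified by capillary electrophoresis after RT-PCR of total RNA. Source cells were HepG2 transiently carrying chimeric NR-GAL4 plus GAL4-UAS reporter units, dosed 24 h. Activity fitted upward relative to DMSO baseline.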

Test [14] is described as follows: ATG_M_06_TRANS: Attagene TRANS-FACTORIAL HepG2 Assay for M06 Transcription Factor (Internal Marker) (AID 2282983). Particulars: HepG2 Attagene TRANS M06 internal marker reporter. An outline of the steps:
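After a 24 h chemical treatment of transfected HepG2, RNA underwent DNase I treatment, reverse transcription and reporter-specific PCR; labelled, HpaI-digested products were sized by capillary electrophoresis. Signal increase relative to DMSO defined activity.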

Test [15] in a line: ATG_GAL4_TRANS: Attagene TRANS-FACTORIAL HepG2 Assay for GAL4 (Internal Marker) (AID 2282976). Particulars: HepG2 Attagene TRANS GAL4 internal marker reporter. An outline of the steps:
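RT-PCR/capillary electrophoresis readout of reporter mRNA. HepG2, transient MRTU transfection (GAL4-UAS reporters), 24 h compound exposure. Background-control endpoint, positive direction vs DMSO baseline.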

Test [16] has as its target Hepatocyte nuclear factor 4-alpha (Homo sapiens) (UniProt P41235). Kind of test: ATG_HNF4a_TRANS: Attagene TRANS-FACTORIAL HepG2 Assay for human Hepatocyte Nuclear Factor 4 alpha (HNF4a) (AID 2282982). Particulars: HepG2 HNF4a transactivation reporter, mRNA readout. An outline of the steps: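 Transfected HepG2 reporter cells are dosed for 24 h; reporter RNA is reverse-transcribed, amplified, fluorescently labelled and HpaI-digested before CE sizing. Positive-direction fit against DMSO.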

The target in test [17] is Oxysterols receptor LXR-beta (Homo sapiens) (UniProt P55055). Kind of test: ATG_LXRb_TRANS: Attagene TRANS-FACTORIAL HepG2 Assay for human Liver X Receptor beta (LXRb) (AID 2282981). Particulars: HepG2 Attagene TRANS GAL4-LXRb reporter, mRNA. An outline of the steps: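 Cells: HepG2, transiently transfected with GAL4-UAS reporter units plus LXRb-Gal4 fusion. Treatment: 24 h. Detection: reporter mRNA by RT-PCR, 6-FAM labelling, HpaI digestion, capillary electrophoresis.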
Chain of Oxysterols receptor LXR-beta (Homo sapiens) (P55055 whole entry, looked up, the tested form may be a part): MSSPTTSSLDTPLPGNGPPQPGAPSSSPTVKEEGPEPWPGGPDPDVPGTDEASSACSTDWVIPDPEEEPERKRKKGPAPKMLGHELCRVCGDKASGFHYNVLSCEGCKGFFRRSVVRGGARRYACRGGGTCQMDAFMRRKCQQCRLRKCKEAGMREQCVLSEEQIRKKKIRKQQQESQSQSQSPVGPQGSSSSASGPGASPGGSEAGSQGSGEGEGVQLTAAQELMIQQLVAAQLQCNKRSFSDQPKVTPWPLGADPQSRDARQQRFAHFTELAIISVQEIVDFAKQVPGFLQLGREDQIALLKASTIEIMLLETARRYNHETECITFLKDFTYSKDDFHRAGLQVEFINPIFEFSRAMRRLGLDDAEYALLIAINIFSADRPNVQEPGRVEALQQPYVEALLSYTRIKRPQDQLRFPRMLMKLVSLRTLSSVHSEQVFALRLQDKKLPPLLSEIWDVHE

The target of test [18] is Steroid hormone receptor ERR1 (Homo sapiens) (UniProt P11474). In words: ATG_ERRa_TRANS: Attagene TRANS-FACTORIAL HepG2 Assay for human Estrogen-Related Receptor alpha (ERRa) (AID 2282971). Particulars: HepG2 Attagene TRANS reporter, ERRa transactivation. In a few lines: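 Transfected HepG2, 24 h dosing, ERRa-Gal4 chimera driving GAL4-UAS reporter. Readout: reporter mRNA via RT-PCR plus capillary electrophoresis (fluorescence). Positive direction vs DMSO control.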

For test [19], the target named is Androgen receptor (Homo sapiens) (UniProt P10275). In words: ATG_AR_TRANS: Attagene TRANS-FACTORIAL HepG2 Assay for human Androgen Receptor (AR) (AID 2282973). Particulars: HepG2 Attagene TRANS-FACTORIAL AR reporter transcription. An outline of the steps:
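Readout is reporter transcript abundance, quantified by fluorescent RT-PCR products separated on capillary electrophoresis. Human HepG2 liver cells carried transiently transfected NR-Gal4 chimera plus GAL4-UAS reporter constructs and were dosed for 24 h; activity scored upward versus DMSO.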

Results filed as inconclusive are left out. Activity calls are given as the source filed them. How the source made its calls, unless noted: active means hit-call score of the fitted dose curve at least 0.9, where 1 is the maximum; inconclusive means response in the unintended direction; inactive means score below 0.9.

Chain of Oxysterols receptor LXR-alpha (Homo sapiens) (Q13133 whole entry, looked up, the tested form may be a part): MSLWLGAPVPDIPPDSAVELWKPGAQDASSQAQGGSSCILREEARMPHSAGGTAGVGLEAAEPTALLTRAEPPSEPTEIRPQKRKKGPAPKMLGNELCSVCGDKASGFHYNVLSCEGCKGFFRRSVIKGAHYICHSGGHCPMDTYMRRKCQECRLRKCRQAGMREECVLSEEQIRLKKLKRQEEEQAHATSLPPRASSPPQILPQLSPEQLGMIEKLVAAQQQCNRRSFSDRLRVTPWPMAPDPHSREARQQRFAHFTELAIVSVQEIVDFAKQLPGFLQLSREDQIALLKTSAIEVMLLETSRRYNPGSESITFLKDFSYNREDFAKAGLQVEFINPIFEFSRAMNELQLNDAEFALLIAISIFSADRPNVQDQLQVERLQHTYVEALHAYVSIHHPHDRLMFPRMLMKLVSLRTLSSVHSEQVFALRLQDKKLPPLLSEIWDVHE
Chain of Nuclear respiratory factor 1 (Homo sapiens) (Q16656 whole entry, looked up): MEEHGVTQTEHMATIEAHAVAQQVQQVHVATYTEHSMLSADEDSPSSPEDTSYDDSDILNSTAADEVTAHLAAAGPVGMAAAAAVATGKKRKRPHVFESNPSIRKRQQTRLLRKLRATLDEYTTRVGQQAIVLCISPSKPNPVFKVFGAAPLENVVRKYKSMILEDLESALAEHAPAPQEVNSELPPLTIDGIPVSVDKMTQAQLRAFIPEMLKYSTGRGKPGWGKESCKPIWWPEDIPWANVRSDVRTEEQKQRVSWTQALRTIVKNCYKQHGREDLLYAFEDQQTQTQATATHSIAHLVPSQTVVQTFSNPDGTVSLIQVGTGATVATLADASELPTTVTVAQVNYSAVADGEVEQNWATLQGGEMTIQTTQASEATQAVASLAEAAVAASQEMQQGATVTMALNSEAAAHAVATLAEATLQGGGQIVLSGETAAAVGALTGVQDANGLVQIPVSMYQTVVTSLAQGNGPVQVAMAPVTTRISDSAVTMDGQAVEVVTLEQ
Chain of Glucocorticoid receptor (Homo sapiens) (P04150 whole entry, looked up, the tested form may be a part): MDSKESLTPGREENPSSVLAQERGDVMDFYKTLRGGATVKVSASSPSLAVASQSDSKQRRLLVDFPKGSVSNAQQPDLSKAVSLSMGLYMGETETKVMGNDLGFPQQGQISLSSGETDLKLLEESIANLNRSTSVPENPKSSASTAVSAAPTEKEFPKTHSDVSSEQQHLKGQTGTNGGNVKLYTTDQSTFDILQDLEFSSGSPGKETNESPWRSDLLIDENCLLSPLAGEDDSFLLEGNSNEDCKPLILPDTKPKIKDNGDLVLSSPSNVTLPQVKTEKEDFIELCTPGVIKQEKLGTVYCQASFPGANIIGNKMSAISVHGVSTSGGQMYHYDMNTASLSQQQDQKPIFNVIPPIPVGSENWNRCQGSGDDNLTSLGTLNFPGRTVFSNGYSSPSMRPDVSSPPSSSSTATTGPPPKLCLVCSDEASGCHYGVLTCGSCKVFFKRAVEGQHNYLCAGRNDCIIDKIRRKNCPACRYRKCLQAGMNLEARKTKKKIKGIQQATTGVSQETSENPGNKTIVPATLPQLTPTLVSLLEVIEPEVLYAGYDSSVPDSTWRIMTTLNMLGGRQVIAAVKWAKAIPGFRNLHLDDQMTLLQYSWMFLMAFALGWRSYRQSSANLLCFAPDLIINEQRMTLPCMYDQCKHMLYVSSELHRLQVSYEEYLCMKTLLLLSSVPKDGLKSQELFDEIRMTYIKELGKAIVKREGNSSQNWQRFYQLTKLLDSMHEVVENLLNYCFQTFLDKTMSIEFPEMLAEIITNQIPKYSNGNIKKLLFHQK
Chain of Nuclear receptor subfamily 1 group I member 3 (Homo sapiens) (Q14994 whole entry, looked up, the tested form may be a part): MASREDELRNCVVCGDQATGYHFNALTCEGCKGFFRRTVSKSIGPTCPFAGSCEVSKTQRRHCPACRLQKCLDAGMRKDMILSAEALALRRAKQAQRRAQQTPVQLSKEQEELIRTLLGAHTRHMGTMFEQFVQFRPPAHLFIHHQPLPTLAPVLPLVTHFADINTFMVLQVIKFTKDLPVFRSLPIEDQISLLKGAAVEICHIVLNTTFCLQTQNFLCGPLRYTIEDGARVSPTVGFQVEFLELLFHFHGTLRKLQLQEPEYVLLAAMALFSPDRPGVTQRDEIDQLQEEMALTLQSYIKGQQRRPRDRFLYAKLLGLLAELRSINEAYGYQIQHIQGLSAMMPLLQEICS
Chain of Hepatocyte nuclear factor 4-alpha (Homo sapiens) (P41235 whole entry, looked up): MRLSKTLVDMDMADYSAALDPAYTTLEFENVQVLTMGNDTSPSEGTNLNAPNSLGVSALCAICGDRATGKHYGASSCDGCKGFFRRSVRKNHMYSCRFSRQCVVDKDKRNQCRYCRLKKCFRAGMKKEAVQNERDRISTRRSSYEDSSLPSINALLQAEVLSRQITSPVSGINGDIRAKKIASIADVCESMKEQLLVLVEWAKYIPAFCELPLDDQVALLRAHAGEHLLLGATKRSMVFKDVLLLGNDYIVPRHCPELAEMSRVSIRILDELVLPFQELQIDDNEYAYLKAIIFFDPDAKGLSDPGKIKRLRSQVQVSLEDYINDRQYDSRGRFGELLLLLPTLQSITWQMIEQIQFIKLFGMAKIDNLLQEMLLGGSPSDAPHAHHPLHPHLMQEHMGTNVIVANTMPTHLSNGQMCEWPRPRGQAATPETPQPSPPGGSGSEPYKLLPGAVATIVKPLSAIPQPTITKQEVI
Chain of Bile acid receptor (Homo sapiens) (Q96RI1 whole entry, looked up, the tested form may be a part): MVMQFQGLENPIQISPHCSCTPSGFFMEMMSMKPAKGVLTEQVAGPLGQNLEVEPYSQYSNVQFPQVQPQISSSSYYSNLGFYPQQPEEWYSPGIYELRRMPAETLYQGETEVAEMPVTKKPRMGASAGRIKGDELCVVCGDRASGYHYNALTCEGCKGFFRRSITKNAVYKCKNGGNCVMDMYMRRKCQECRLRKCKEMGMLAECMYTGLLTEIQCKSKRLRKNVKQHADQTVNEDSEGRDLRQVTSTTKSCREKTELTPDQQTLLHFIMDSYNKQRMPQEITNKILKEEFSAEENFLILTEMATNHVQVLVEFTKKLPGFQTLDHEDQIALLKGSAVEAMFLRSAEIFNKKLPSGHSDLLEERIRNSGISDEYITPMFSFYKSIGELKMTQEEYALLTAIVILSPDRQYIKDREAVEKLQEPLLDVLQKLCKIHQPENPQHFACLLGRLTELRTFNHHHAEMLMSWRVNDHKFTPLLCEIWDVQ

Turning to `CC(C)(C#N)N=NC(C)(C)C#N`, the compound was called inactive in test [1], in [2], in test [3], in test [4], in test [5] and in test [6]. Further, the compound was called inactive in test [7], in test [8], in test [9], in [10] and in [11].

Turning to `CC(C)(c1ccc(O)c(-c2ccccc2)c1)c1ccc(O)c(-c2ccccc2)c1`, the outcome in [1], in test [3], in test [12], in test [13], in [14] and in [8] was inactive. The compound was called inactive in test [9], in test [10] and in [11]. Also, the AC50 in test [2] was 2.93 µM (active); in test [4], 4.92 µM (active).

Take `C1CN2CCN1CC2`: the call in test [1], in [2], in test [3], in test [4], in [5] and in [15] was inactive. In addition, the compound was called inactive in [16], in [8], in [9], in test [10] and in [11].

In the case of `Cc1cc(Cl)ccc1O`, the compound was classed as inactive in [1], in test [2], in [3], in test [4], in test [5] and in test [6]. In addition, the call in test [13], in test [16], in [8], in [10] and in test [11] was inactive.

For `CCOCn1c(-c2ccc(Cl)cc2)c(C#N)c(Br)c1C(F)(F)F`, the AC50 in [1] is 25.6 µM (active); in [2], 1.79 µM (active); in [4], 2.71 µM (active); in test [10], 78.8 µM (active). In addition, the compound was classed as inactive in test [3], in [12], in [6], in test [13], in [7] and in test [17]. The compound was classed as inactive in [14], in [8], in [9] and in test [11].

On to `Cc1cccc(OP(=O)(Oc2cccc(C)c2)Oc2cccc(C)c2)c1`, for which the compound was called inactive in test [1], in test [3], in test [4], in [5], in test [13] and in [8]. Also, the outcome in [10] and in test [11] was inactive. For the same compound, in [2], the AC50 is 4.85 µM (active).

Turning to `O=C(NC(=O)c1c(F)cccc1F)Nc1cc(Cl)c(F)c(Cl)c1F`, the call in test [1], in test [2], in [3], in [4], in test [14] and in test [8] was inactive. Besides, the call in test [10] and in test [11] was inactive.

For the compound `CCCCS(=O)(=O)Cl`, the compound was called inactive in [1], in [2], in [3], in [18], in test [4] and in test [5]. Besides, the compound was called inactive in test [15], in test [6], in [13], in [17], in [16] and in test [8]. Besides, the compound was called inactive in [9], in [10] and in [11].

On to `Nc1ccc(-c2ccccc2)cc1`, for which the call in [1], in test [2], in [3], in test [4], in [17] and in [14] was inactive. Also, the compound was called inactive in test [8], in test [9], in test [10] and in test [11]. Moreover, the AC50 in [12] is 14.8 µM (active).

Turning to `COP(=S)(OC)Oc1cc(Cl)c(I)cc1Cl`, the compound was called inactive in [1], in test [3], in test [19], in test [5], in test [13] and in test [7]. The compound was classed as inactive in test [17], in [16], in test [14], in [8] and in [9]. Moreover, the AC50 was 24.7 µM (active) in [2], 38.6 µM (active) in test [4], 49.5 µM (active) in [10] and 55.6 µM (active) in test [11].
